Data on 71 compounds can be found in ChEMBL document CHEMBL4513216, “Probing the Open Global Health Chemical Diversity Library for Multistage-Active Starting Points for Next-Generation Antimalarials” (ACS Infect Dis, 2020).

Out of some 68,000 compounds screened, about 2,700 (4%) showed an effect of 50% or more. The list comes from a sample in which strong results are over-represented; it also holds similar structures and randomly drawn compounds.

The test system of this test is Plasmodium berghei. The test is described as follows: Screen against P. berghei liver stage (PbLuc), transformed with Luciferase, at 2uM. To be noted: tested at 2 uM. In kind it is functional, HepG2.
Turning to `Cc1ccc(NC2CCN(C(=O)CC3CCCO3)CC2)nn1` (stereo unspecified), the INHIBITION came to -3.38%.

Consider `CN(C1CCN(C(=O)NCCc2ccc(F)cc2F)CC1)S(C)(=O)=O`, for which the INHIBITION is on record as 8.56%.

Take `Cc1ccsc1CN(C)CCc1scnc1C`: the INHIBITION is 57.75%.

`CCC(C)n1cnc(S(=O)(=O)N(Cc2cccnc2)C(C)C)c1` (stereo unspecified): the INHIBITION came out at 59.03%.

For `Cc1cc(C)cc(OCCN2CCn3c(C)nnc3C2)c1`, the INHIBITION was 20.41%.

With `CN(C)c1nc2c(c(=O)[nH]1)CCN(C(=O)c1c[nH]c(=O)c(Cl)c1)C2`, the INHIBITION came out at 33.9%.

Consider `CCOCC(=O)N1C[C@H]2CC[C@@H](C1)N(Cc1ccccn1)C2=O`, for which the INHIBITION is 37.77%.

As for `O=C(c1cc(=O)n(-c2ccccc2)[nH]1)N1CCOCC(O)C1` (stereo unspecified), the INHIBITION came out at 4.12%.

With `COc1ccc2c(C)c(C(=O)N3CCC(NC(C)=O)C3)oc2c1` (stereo unspecified), the INHIBITION is -41.96%.

With `CN(C)C(=O)c1n[nH]c2c1CN(Cc1nccs1)CC2`, the INHIBITION came to -8.84%.

Consider `O=S1(=O)CCCN1Cc1coc(-c2ccc(C(F)(F)F)cc2)n1`, for which the INHIBITION is given as 1.8%.

Take `Cn1nccc1CCC(=O)N1CCC(c2cnccn2)CC1`: the INHIBITION is -14.13%.

`CNc1cc(C2CCCN2Cc2ccc(OCC(=O)O)cc2)ccn1` (stereo unspecified): the INHIBITION is reported as 29.06%.

With `O=C(c1ccncc1)N1CCC2(CC1)C(=O)Nc1ccccc12`, the INHIBITION is recorded as 49.25%.

As to `COCC(=O)NC1(c2cccc(C(F)(F)F)c2)CCC1`, the INHIBITION came to 24.82%.

Turning to `CCCS(=O)(=O)c1ncc(CN2CCC(C)CC2)n1CC1CCCO1` (stereo unspecified), the INHIBITION is 70.81%.

As for `Cn1nc(-c2cccs2)cc1[C@H]1CN2CC[C@H]1C[C@@H]2CN`, the INHIBITION turned out to be 34.24%.

`CC(=O)N1CCC(c2cnc(-c3c(C)nn(C)c3C)cn2)CC1`: the INHIBITION is 34.06%.

As for `Cc1noc(C)c1CNC(=O)N1CCN(CC2CC2)CC1`, the INHIBITION is reported as -20.36%.

`Cc1cnc(CCNc2cccc(CC3CCCNC3)n2)s1` (stereo unspecified): the INHIBITION was 23.7%.

Consider `CC(=O)Nc1nc(C(=O)NCc2ccc(N3CCOC(C)C3)nc2)cs1` (stereo unspecified), for which the INHIBITION is given as 13.36%.

Regarding `CC(Cn1cccn1)NC(=O)Nc1nccs1` (stereo unspecified), the INHIBITION is 43.93%.

Regarding `Cc1noc(C)c1C(=O)N1CCCC1(C)C(=O)NC1CCCC1` (stereo unspecified), the INHIBITION is 11.32%.

For the compound `CCc1ncc(C(=O)N2CCCN(C3CCCCC3)CC2)cn1`, the INHIBITION is reported as -35.1%.

`NC(=O)C1CN(C(=O)Nc2ccccc2SC(F)(F)F)CCO1` (stereo unspecified): the INHIBITION was found to be -20.93%.

Turning to `CCCN1C[C@@H]2CC[C@H]1CN(Cc1ccc(-n3cccn3)cc1)C2`, the INHIBITION is recorded as 47.25%.

For `CN(Cc1ccncc1)C1COC2(CCN(Cc3nccn3C)CC2)C1` (stereo unspecified), the INHIBITION was determined as 64.31%.

For `CN1CCN(C(=O)CCc2cc(Br)cs2)CC1`, the INHIBITION came out at 72.05%.

For the compound `CC(C)S(=O)(=O)NC(=O)c1cc(-c2cccc(Cl)c2)no1`, the INHIBITION was 38.67%.

For `COCC(=O)N1CCC2(CCN(Cc3cccnc3)C2)CC1`, the INHIBITION was 51.81%.

For the compound `Cc1ccc(C(CNCc2cccn2C)N2CCOCC2)s1` (stereo unspecified), the INHIBITION is given as -24.42%.

In the case of `c1cc(CNCc2ccnc(N3CCOCC3)c2)c2c(c1)OCCO2`, the INHIBITION is given as 1.22%.

As for `O=C1N(Cc2ccc(F)c(F)c2)CCCC1(O)CNCc1cccnc1` (stereo unspecified), the INHIBITION came out at -0.06%.

Regarding `Cc1nc(-c2ccccc2C(=O)O)cc(C2CCN(C(C)C)C2)n1` (stereo unspecified), the INHIBITION was 17.01%.

Take `CC(NCC1CCN(CCO)CC1)c1ccc(OC(F)(F)F)cc1` (stereo unspecified): the INHIBITION is on record as 47.68%.

Turning to `O=C(NC1CC1)N1CCC2(CC1)C(=O)NCCN2Cc1ccccc1`, the INHIBITION is reported as -11.54%.

Take `Cc1cc(C)c(CNC(=O)NCCCNc2ccccn2)c(=O)[nH]1`: the INHIBITION is 34.65%.

Turning to `Cc1cc2c(=O)n(CCSc3cnn[nH]3)cnc2s1`, the INHIBITION was 39.99%.

As for `COc1cccc(CCC2CCCN(C(C)=O)C2)c1` (stereo unspecified), the INHIBITION came out at 79.21%.

In the case of `CCn1c2c(ccc1=O)CC(N)CC2` (stereo unspecified), the INHIBITION came out at 13.38%.

On to `Cc1ccc(C(=O)N2CCO[C@H]3[C@H](OCc4ccccn4)CC[C@@H]32)o1`, for which the INHIBITION was 30.96%.

Turning to `O=c1c(NCCNCCO)c(N2CCN(c3ccccc3)CC2)c1=O`, the INHIBITION was found to be -11.72%.

As to `CO[C@@H]1CCC[C@@H](N(C)C(=O)c2cc(F)ccc2F)[C@H]1O`, the INHIBITION was found to be 53.16%.

For the compound `COc1ccccc1S(=O)(=O)N1CCN(C)[C@@H]2CS(=O)(=O)C[C@@H]21`, the INHIBITION was 40.88%.

Turning to `CC(c1nc(C2CC2)no1)N1CCN(Cc2nnc(C3CC3)o2)CC1` (stereo unspecified), the INHIBITION was 49.01%.

`CCc1c(C(=O)N2CCC3(CCCN(CCO)C3=O)C2)csc1C` (stereo unspecified): the INHIBITION was 40.64%.

Take `Cc1noc(COCC(=O)N2CCCC(c3nccs3)C2)n1` (stereo unspecified): the INHIBITION is given as -7.96%.

For the compound `CC(NC(=O)CSCC(N)=O)c1ccc(Oc2ccccc2)cc1` (stereo unspecified), the INHIBITION is 29.97%.

In the case of `O=C(CCc1ccc(Cl)s1)NCc1nnc2n1CCCCC2`, the INHIBITION turned out to be 58.05%.

On to `CCN1CCN(Cc2ccnc(-c3cccnc3)n2)CC1`, for which the INHIBITION was found to be 15.58%.

For the compound `COc1ccc(CN(C)Cn2cc(C)n(-c3cc(C)on3)c2=O)cc1`, the INHIBITION was found to be 14.29%.

On to `O=S(=O)(NC1=NCN(CCc2cccs2)CN1)c1ccc(F)cc1`, for which the INHIBITION is 36.15%.

With `Cc1ncsc1C(=O)NC1CCN(Cc2cccc3c2OCCO3)CC1`, the INHIBITION was 21.83%.

`Cc1ccc(C(=O)N2CCN(Cc3ccccc3)CC2)n1C`: the INHIBITION turned out to be 52.17%.

Regarding `COc1cc(N2CCC3(CCCN3Cc3cnn(C)c3)CC2)ncn1`, the INHIBITION is reported as 30.09%.

In the case of `CCC(C)NC(=O)c1cc(S(=O)(=O)N2CCCC2)c(C)s1` (stereo unspecified), the INHIBITION was determined as 53.12%.

As for `Cc1cc(C2CCCCN2C(=O)CN2C(=O)OC(C)(C)C2=O)no1` (stereo unspecified), the INHIBITION is recorded as 13.51%.

As for `CC(=O)N1C[C@@H](c2ccsc2)[C@@H]2CN(Cc3ccccc3Cl)CC[C@@H]21`, the INHIBITION was determined as -27.6%.

With `O=C(N[C@]12CC1CN(C(=O)c1ccco1)C2)c1cccc(F)c1` (stereo partly specified), the INHIBITION was 52.36%.

Turning to `Cn1cccc1CN(C(=O)Cc1cccs1)C1CC1`, the INHIBITION came out at 51.96%.

On to `CCN1CCCC1CNCc1cc2cc3c(cc2[nH]c1=O)OCCO3` (stereo unspecified), for which the INHIBITION was 16.87%.

Regarding `NC(=O)Nc1cccc(CNC(=O)CCCc2ccccc2)c1`, the INHIBITION is 3.01%.

On to `COc1ncccc1CNCc1c(C(C)C)nn(C)c1N(C)C`, for which the INHIBITION is reported as 43.28%.

With `Cc1noc(C)c1CN1CCn2cc(CNc3ccccn3)nc2C1`, the INHIBITION was 6.07%.

Take `CCN(Cc1cccc(C(=O)Nc2c(C)cnn2C)c1)[C@H]1COC[C@@H]1O`: the INHIBITION was 20.36%.

`CC(C)CC(NC(=O)c1cccs1)c1nc2cccnc2n1C` (stereo unspecified): the INHIBITION is given as -19.86%.

Take `O=S(=O)(NC1=NCN(CCc2cccs2)CN1)c1ccc(Br)cc1`: the INHIBITION is recorded as 50.67%.

`Cc1cc(C)nc(C2CCN(C(=O)CCn3ncc4ccccc43)C2)n1` (stereo unspecified): the INHIBITION is 30.73%.

As for `CN(C)c1nccc(C2CN(S(C)(=O)=O)C2)n1`, the INHIBITION worked out at 40.78%.

For `CN(C)CC(=O)N1CCC2(CC(=O)N(c3cccc(C#N)c3)C2)C1` (stereo unspecified), the INHIBITION is -3.08%.

As for `CN(C(=O)CC1=CCCCC1)C1CCCN(C2Cc3ccccc3C2)C1` (stereo unspecified), the INHIBITION was -12.75%.
